Experimental data reported in PubChem BioAssay (NCATS).
Values joined by “and” are separate entries in the source; they are usually repeats but may differ in a detail not shown here. Equal values may be shown once. Inconclusive results are not listed. Active and inactive are the calls of the source. Unless noted, the call rests on the fitted dose curve; in most records, active means well fitted curve in the direction sought with a large enough effect; inconclusive means small, poorly fitted or top-dose-only effect, or another doubt; inactive means no such curve, though single readings can be large; an effect the other way counts as inactive or inconclusive.

Assays:
[1] = qHTS to identify inhibitors of the type 1 interferon - major histocompatibility complex class I in skeletal muscle: primary screen against the NCATS Mechanism Interrogation Plate v5.0 (MIPE) Libary (AID 1347411); further: nearly all actives have a fitted effect of over 65% in size; further: potency means the concentration at half of the fitted maximal effect
Procedure, shortened: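 Cells were genome-edited human myoblasts carrying a HiBit tag on endogenous HLA-B. They were treated with IFN-beta (4.0 ng/ml) and titrated compounds (top 46 uM) for 24 hrs before lytic HiBiT detection.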

[2] = Primary qHTS for inhibitors of nuclear receptor binding SET domain protein 2 (NSD2) in an isogenic RCH-ACV NSD2 p.E1099K mutant (9B) (AID 1645876); further: nearly all actives have a fitted effect of over 70% in size; further: potency means the concentration at half of the fitted maximal effect
[3] = Primary qHTS for inhibitors of nuclear receptor binding SET domain protein 2 (NSD2) in an RCH-ACV wild type WT cells (2C) (AID 1645877); further: nearly all actives have a fitted effect of over 70% in size; further: potency means the concentration at half of the fitted maximal effect
[4] = molecular target: Glutathione peroxidase 1 (Homo sapiens) (UniProt P07203); assay: Primary qHTS Assay for Inhibitors of Recombinant Selenoprotein Glutathione Peroxidase 1 (GPX1) (AID 1845191); further: nearly all actives have a fitted effect of over 65% in size
Sequence of Glutathione peroxidase 1 (Homo sapiens) (P07203 whole entry, looked up): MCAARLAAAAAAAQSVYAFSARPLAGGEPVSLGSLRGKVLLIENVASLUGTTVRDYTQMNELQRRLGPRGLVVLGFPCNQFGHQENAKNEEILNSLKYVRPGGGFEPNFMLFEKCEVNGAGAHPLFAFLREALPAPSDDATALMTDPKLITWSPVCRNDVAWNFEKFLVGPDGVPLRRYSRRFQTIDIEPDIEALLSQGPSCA
Procedure, shortened: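 Recombinant GPX1 (10 nM final) was preincubated with compound for 30 min at room temperature, then reacted with 1 mM GSH, 0.5 mM CHP, 0.5 mM NADPH and 100 nM glutathione reductase; NADPH fluorescence (340/450 nm) was read at 0 and 15 min.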

[5] = molecular target: Phospholipid hydroperoxide glutathione peroxidase GPX4 (Homo sapiens) (UniProt P36969); assay: Primary qHTS Assay for Inhibitors of Recombinant Selenoprotein Glutathione Peroxidase 4 (GPX4) (AID 1845192); conditions: outcome: dose series up to 50 µM unless noted; further: nearly all actives have a fitted effect of over 65% in size
Sequence of Phospholipid hydroperoxide glutathione peroxidase GPX4 (Homo sapiens) (P36969 whole entry, looked up): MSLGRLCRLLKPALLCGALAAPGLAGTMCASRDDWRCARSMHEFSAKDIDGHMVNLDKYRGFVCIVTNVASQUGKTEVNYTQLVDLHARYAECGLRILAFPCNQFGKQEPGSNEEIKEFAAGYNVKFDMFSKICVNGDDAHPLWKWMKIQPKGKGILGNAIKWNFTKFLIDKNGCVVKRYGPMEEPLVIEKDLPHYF
Procedure, shortened: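 GR-coupled readout: 100 nM GR, 1 mM GSH, 0.5 mM NADPH; NADPH fluorescence (ex 340/em 450 nm) read at t=0 and after 15 min RT. GPX4 200 nM, preincubated 30 min with compound; substrate 0.5 mM CHP.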

[6] = qHTS drug screen for cell cycle checkpoint inhibitors in PARPi-resistant BRCA-mutant ovarian cancer cell lines. (AID 1963452; calls by dose curve); conditions: PEO1/OlaR viability, CellTiter-Glo luminescence, 96 h, stronger effect = lower value
Procedure, shortened: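 PEO1, PEO4 and PEO1/OlaR ovarian cancer cells, 600 per well, exposed 96 h at 37C to a dilution series. Viability read by CellTiter-Glo luminescence, normalized to DMSO and empty wells; activity summarized as Z-AUC.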

[7] = measured here: PEO1 parental Z-AUC

| SMILES | Potency [1] | Potency [2] | Potency [3] | Potency [4] | Potency [5] | Z-AUC [6] | Z-AUC [6, 7] | Z-AUC ([6]; measured here: PEO4 Z-AUC) |
| --- | --- | --- | --- | --- | --- | --- | --- | --- |
| Cc1cc(C)cc(Oc2ccc(CNC(=O)[C@H](C)N)cc2C)c1 | inactive | 18.6 µM (active) | 18.6 µM (active) | inactive | inactive | 1.6 (inactive) | 1.04 | 1.3 |
| CCS(=O)(=O)c1ccc2oc(-c3ccc4ccccc4c3)nc2c1 | inactive | inactive | inactive | inactive | inactive | -0.19 (inactive) | -0.286 | 0.217 |
| Nc1nc(-c2nn(Cc3ccccc3F)c3ncccc23)ncc1C1CC1 | inactive | 1.18 µM (active) | 1.18 µM (active) | inactive | inactive | 1.67 (inactive) | 0.865 | 1.09 |
| O=C1NC(=O)[C@@H](c2cn3c4c(cccc24)CCC3)[C@@H]1c1c[nH]c2ccccc12 | inactive | 1.32 µM (active) | 1.05 µM (active) | inactive | inactive | 0.925 (inactive) | 0.797 | 0.765 |
| CCNC(=O)Nc1ccc(Oc2ncnc(N)c2/C=N/OC)cc1Cl | inactive | 20.9 µM (active) | 16.6 µM (active) | inactive | inactive | 1.52 (inactive) | 1.52 | 1.49 |
| Cc1[nH]cnc1CN1CCN(C(=O)N[C@@H](CC(C)C)C(=O)O)[C@@H](Cc2ccccc2)C1=O | inactive | inactive | inactive | inactive | inactive | -0.059 (inactive) | 0.199 | 0.0254 |
| C[C@@]1(c2ncncc2F)NC(=O)c2cc(-c3cn[nH]c3)ccc21 | 20.8 µM (active) | 14.8 µM (active) | 14.8 µM (active) | inactive | inactive | -0.499 (inactive) | -0.528 | -0.372 |
| CC[C@H]1OC(=O)[C@H](C)C(=O)[C@H](C)[C@@H](O[C@H]2O[C@H](C)C[C@H](N(C)C)[C@H]2O)[C@](C)(OC)C[C@@H](C)C(=O)[C@H](C)[C@H]2N(CCCCn3cnc(-c4cccnc4)c3)C(=O)O[C@]12C | inactive | inactive | inactive | inactive | inactive | 0.729 (inactive) | 0.267 | -0.0116 |
| O=C(Nc1cnn2ccc(N3CCC[C@@H]3c3cc(F)ccc3F)nc12)N1CC[C@H](O)C1 | inactive | inactive | inactive | inactive | inactive | 1.28 (inactive) | 1.7 | 1.78 |
| Cc1ccc(S(=O)(=O)Nc2cc(-c3ccc(C#N)s3)ccc2C)cc1 | inactive | 0.0468 µM (active) | 0.0417 µM (active) | inactive | inactive | -2.2 (inactive) | -2.3 | -2.13 |
| O=C1CC[C@H](N2Cc3c(OCc4ccc(CN5CCOCC5)cc4)cccc3C2=O)C(=O)N1 | inactive | 0.0166 µM (active) | 0.0332 µM (active) | inactive | inactive | 1.34 (inactive) | 1.06 | 1.23 |
| C/C(=N\NC(=O)c1cccc(S(=O)(=O)N2CCOCC2)c1)c1cc(Cl)ccc1O | inactive | 2.09 µM (active) | 2.09 µM (active) | inactive | inactive | -1.37 (inactive) and -1.59 (inactive) | -1.95 and -1.28 | -2.11 and -1.42 |
| N#Cc1ccc(N(Cc2ccc(Br)cc2)n2cnnc2)cc1 | inactive | inactive | inactive | inactive | inactive | -0.397 (inactive) | -0.74 | -0.908 |
| CC(=O)N1CCN(c2ccc(NC(=O)Cc3cnc(-c4ccnc(F)c4)c(C)c3)nc2)CC1 | inactive | inactive | inactive | inactive | inactive | 1.31 (inactive) | 1.23 | 0.947 |
| O=C([O-])C[O-].[Pt+2] | inactive | inactive | inactive | inactive | inactive | 1.62 (inactive) | 1.67 | 1.5 |
| COCCOC(=O)N1CCN(S(=O)(=O)c2cc(F)c(Oc3ccc(Cl)cc3)c(F)c2)C(C(=O)NO)C1 (stereo unspecified) | 18.6 µM (active) | 5.9 µM (active) | 4.68 µM (active) | inactive | inactive | -1.01 (inactive) | -1.23 | -1.17 |
| CC1(C(=O)O)CCC2(C)CCC3(C)C(=CC(=O)C4C5(C)CCC(OC6OC(C(=O)O)C(O)C(O)C6OC6OC(C(=O)O)C(O)C(O)C6O)C(C)(C)C5CCC43C)C2C1 (stereo unspecified) | inactive | inactive | inactive | inactive | inactive | -0.447 (inactive) | 1.94 | 1.74 |
